High-throughput results: PubChem, National Center for Advancing Translational Sciences (NCATS)
A selection: hits, their analogues and other compounds. The true share with any hit is near 8.5%.
NPSR antag: blocks cAMP signaling of the human neuropeptide S receptor; CHO-NPSR cells, cAMP TR-FRET, antagonist mode; Potency, µM (titrated, usually from 38.3 µM), actives largely listed as inhibitors; 220,000 compounds, 1% hits; Q6W5P4; also: nearly all actives have a fitted effect of over 50% in size
Target sequence (Q6W5P4 whole entry, looked up): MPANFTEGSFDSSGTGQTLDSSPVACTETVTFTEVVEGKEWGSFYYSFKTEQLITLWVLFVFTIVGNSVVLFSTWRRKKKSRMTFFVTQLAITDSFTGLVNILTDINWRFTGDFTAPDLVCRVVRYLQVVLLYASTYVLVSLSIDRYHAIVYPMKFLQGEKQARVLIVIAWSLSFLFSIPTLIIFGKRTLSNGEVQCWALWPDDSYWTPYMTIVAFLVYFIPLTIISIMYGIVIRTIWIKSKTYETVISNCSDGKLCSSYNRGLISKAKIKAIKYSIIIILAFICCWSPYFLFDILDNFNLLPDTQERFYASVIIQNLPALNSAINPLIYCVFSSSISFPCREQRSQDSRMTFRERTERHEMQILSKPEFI
Sfp inh: inhibitors of Bacillus subtilis Sfp phosphopantetheinyl transferase; Q9F4F7; AID 1490; Potency, µM, usual class: inhibitors; 310,000 compounds, 3.5% hits; Biochemical Sfp PPTase activity, qHTS;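 also: the enzyme is Sfp with the accession as filed and its product quenches rhodamine fluorescence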
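With Hepes-Na pH 7.6 buffer containing 10 mM MgCl2, Sfp (15 nM) modified BHQ-2-YbbR (12.5 uM) using rhodamine-CoA (5 uM). Two reads 30 minutes apart at 525/598 nm yielded each well's rate.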
KDM4E inh: blocks human JMJD2E demethylase activity. Potency, µM (top dose mostly 57.1 µM), hits mostly inhibitors. 230,000 compounds, 1.6% hits. JMJD2E catalytic domain, FDH-coupled NADH fluorescence (FDH is formaldehyde dehydrogenase). B2RXH2; active = well fitted inhibition curve with a large enough effect, not every such curve was filed as active; inconclusive = small, poorly fitted or top-dose-only effect, or another doubt; inactive = no such curve, though single readings can be large or run the other way; also: nearly all actives have a fitted effect of over 50% in size
Coupling enz: counter-screen for Giardia aldolase inhibitors: coupling enzyme system | coupling enzyme system counterscreen, AmpLite Red fluorescence | activity change, negative = inhibition, % at 58.2 µM, hits read low | 290,000 compounds, 0.67% hits | AID 2472; in the data active = activity change below about -30%
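Fluorescence at 525 nm excitation and 598 nm emission measured inhibition of the coupled detection system without aldolase. Compounds (at 57.5 uM final) were preincubated 10 min at room temperature with coupling enzyme reagent before a 20 min substrate/AmpLite Red step.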
GoLoco inh red: RGS12 GoLoco-Gai1 interaction inhibition; P63096; Gai1:RGS12 GoLoco peptide FP, rhodamine, 10 min; Potency, µM (top dose mostly 61.6 µM), actives largely listed as inhibitors; 230,000 compounds, 0.44% hits; active = well fitted inhibition curve with a large enough effect, not every such curve was filed as active; inactive = no such curve, though single readings can be large or run the other way; also: nearly all actives have a fitted effect of over 30% in size
Target sequence (P63096 whole entry, looked up): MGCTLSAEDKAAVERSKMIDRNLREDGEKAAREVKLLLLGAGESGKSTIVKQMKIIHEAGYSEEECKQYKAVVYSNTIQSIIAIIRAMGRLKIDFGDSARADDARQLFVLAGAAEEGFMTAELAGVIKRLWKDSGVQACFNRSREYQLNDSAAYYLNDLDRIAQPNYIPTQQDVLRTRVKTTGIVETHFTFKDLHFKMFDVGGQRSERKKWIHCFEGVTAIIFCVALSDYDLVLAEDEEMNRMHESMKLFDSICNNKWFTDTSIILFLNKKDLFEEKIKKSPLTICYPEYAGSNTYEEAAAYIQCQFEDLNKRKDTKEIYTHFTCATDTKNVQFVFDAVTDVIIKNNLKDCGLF
ALDH1A1 block: blocks purified human ALDH1A1 activity | P00352 | Purified ALDH1A1, NADH fluorescence, propionaldehyde substrate | Potency, µM (doses to about 75.3 µM), usual class: inhibitors | 220,000 compounds, 7.3% hits | AID 1030; active = well fitted inhibition curve with a large enough effect, not every such curve was filed as active; inconclusive = small, poorly fitted or top-dose-only effect, or another doubt; inactive = no such curve, though single readings can be large or run the other way
Large screens that a line does not name were inactive; ! = a repeat was not active. Unless noted, calls follow the shape of the dose curve; as a rule, active = well fitted curve in the direction sought with a large enough effect; inconclusive = small, poorly fitted or top-dose-only effect, or another doubt; inactive = no such curve, though single readings can be large; an effect the other way counts as inactive or inconclusive.

CCc1nnc(NC(=O)CN2CCN(Cc3ccccc3Cl)CC2)s1	none (no result: NPSR antag, KDM4E inh, GoLoco inh red, ALDH1A1 block)
O=C(/C=C/c1ccc(O)c(O)c1)OCCc1ccccc1	Sfp inh inconclusive, KDM4E inh 20µM, ALDH1A1 block inconclusive
Cc1nc2ccc(NC(=O)Cc3ccc4c(c3)OCCO4)cc2s1	none
COc1cccc(-n2c(SCC(=O)N3c4ccccc4CC3C)nnc2-c2ccco2)c1 (stereo unspecified)	NPSR antag inconclusive, ALDH1A1 block 25.1µM
COC(=O)c1ccc(C2NC(=O)c3c(sc(C)c3C)N2)cc1 (stereo unspecified)	Sfp inh 15.8µM, KDM4E inh inconclusive, ALDH1A1 block 23.8µM
COc1ccccc1N1C(=O)C2ON(c3ccccc3)C(c3ccc(N(C)C)cc3)C2C1=O (stereo unspecified)	Sfp inh 45µM, ALDH1A1 block inconclusive
C/C(=N\NC(=O)CCCCCNC(=O)c1ccccc1)c1ccccc1O	KDM4E inh inconclusive
COc1ccc(NC2CCCN(C(=O)CCc3cn[nH]c3)C2)cc1 (stereo unspecified)	none (no result: NPSR antag, KDM4E inh, GoLoco inh red, ALDH1A1 block)
CSc1ccc(/C=C2\CCn3c2nc2cc(C(=O)O)ccc2c3=O)cc1	none (no result: NPSR antag, KDM4E inh, GoLoco inh red, ALDH1A1 block)
Oc1ccc(-c2ccccc2)cc1CN1CCCCCC1	Sfp inh 89µM (no result: NPSR antag, KDM4E inh, GoLoco inh red, ALDH1A1 block)
COCCCNC(=O)c1ccc2c3c(onc13)-c1ccccc1C2=O	NPSR antag inconclusive, Sfp inh 56µM, KDM4E inh inconclusive, Coupling enz -32, GoLoco inh red 20µM (no result: ALDH1A1 block)
NC(CSSCC(N)C(=O)O)C(=O)O (stereo unspecified)	none (no result: NPSR antag, KDM4E inh, ALDH1A1 block)
O=C(NCc1ccc(Cl)cc1)c1cc(-c2cccs2)on1	Sfp inh 25.1µM
CC(=NCCc1c(C)[nH]c2ccc(C)cc12)C1=C(O)CC(c2ccccc2)CC1=O (stereo unspecified)	none
COC(=O)CCC(=O)OC1(C)C(=O)C=C2C=C(C3CC3)N(C(CO)CO)C=C2C1=O (stereo unspecified)	KDM4E inh inconclusive, Coupling enz -38.6!
CCC(C)NC(=O)COc1ccc(S(=O)(=O)N2CCOCC2)cc1 (stereo unspecified)	ALDH1A1 block 5µM
Cc1ccccc1C(=O)N(CC(=O)Nc1sc(C)c(C)c1C(N)=O)C1CCCC1	none (no result: NPSR antag, KDM4E inh, GoLoco inh red, ALDH1A1 block)
O=C(CC1CCC1)NC(c1ccccc1)c1ccccc1	none
O=C(COC(=O)Cc1ccccc1F)Nc1ccc(Cl)cn1	ALDH1A1 block 12.6µM
Cc1ccc(NC(=O)CN2C(=O)N/C(=C/c3ccc(C)o3)C2=O)cc1	Sfp inh 10µM, KDM4E inh inconclusive, ALDH1A1 block 13µM
Cc1nc2scc(-c3cccs3)c2c(=O)[nH]1	Sfp inh 45µM, ALDH1A1 block 11µM
N#CC1=C(SCC(=O)Nc2cccc3cccnc23)NC(=O)C(C#N)C12CCCCC2 (stereo unspecified)	Coupling enz -36.4, ALDH1A1 block 8.91µM
COc1ccc(N2C(=O)CC(Sc3nc(C)cc(C)c3C#N)C2=O)cc1 (stereo unspecified)	KDM4E inh inconclusive, ALDH1A1 block inconclusive
CC1CCCCN1C(=O)CSc1nc2cc3c(cc2c(=O)n1Cc1ccc2c(c1)OCO2)OCO3 (stereo unspecified)	ALDH1A1 block 22.4µM
CSC1=N/C(=C\c2ccc(Br)o2)C(=O)S1	ALDH1A1 block inconclusive
COc1ccc(NC(=O)CCSc2nc(C)cs2)cc1	none (no result: NPSR antag, KDM4E inh, GoLoco inh red, ALDH1A1 block)
Cc1ccc(N=CC2=C(O)CC(C)(C)CC2=O)nc1	ALDH1A1 block inconclusive
Cc1ncc([N+](=O)[O-])n1CC(=O)NC1CCCCCC1	none
CCOc1cc(/C=N/n2cnnc2)ccc1OS(=O)(=O)c1ccc(C)cc1	ALDH1A1 block 22.4µM
Nc1nc2c(c(=O)[nH]1)C(c1cccc3ccccc13)C1=C(N2)c2ccccc2C1=O (stereo unspecified)	Sfp inh 56.2µM, ALDH1A1 block 3.16µM
CCN(CC)S(=O)(=O)c1ccc(N2CCCC2)c(NC(=O)c2ccc(OC)cc2OC)c1	Sfp inh 79.4µM, ALDH1A1 block inconclusive
COc1cccc(-c2ccc3ncnc(N4CCOCC4)c3c2)c1	none (no result: NPSR antag, KDM4E inh)
Cc1ccc(C2c3c(oc4ccccc4c3=O)C(=O)N2c2nncs2)cc1 (stereo unspecified)	none (no result: ALDH1A1 block)
CNC(=S)Nc1cccc(Cl)c1C	none
Cc1ccc2occ(C3NC(C(=O)O)CS3)c(=O)c2c1 (stereo unspecified)	Sfp inh 14µM, KDM4E inh inconclusive, ALDH1A1 block inconclusive
CN(C)c1ccc(-c2cc(NCc3cccnc3)ncn2)cc1	KDM4E inh inconclusive, ALDH1A1 block inconclusive (no result: NPSR antag)
COc1ccc(C(=O)NC(=S)Nc2cccc3ncccc23)cc1[N+](=O)[O-]	none (no result: NPSR antag, KDM4E inh, Coupling enz, GoLoco inh red, ALDH1A1 block)
CCOC(=O)c1c(NC(=O)/C=C/C(=O)O)sc(C)c1-c1ccc(F)cc1	NPSR antag inconclusive, Sfp inh 50µM, ALDH1A1 block 14µM
COc1cc(C2Nc3cccc4cccc(c34)N2)cc(OC)c1O	Sfp inh 50µM, ALDH1A1 block inconclusive
Brc1ccc([C@H]2CN3CCSC3=N2)cc1	KDM4E inh 11µM (no result: Sfp inh, Coupling enz)
O=C(COC(=O)COc1ccccc1F)Nc1ccc(Cl)cn1	none (no result: ALDH1A1 block)
CN1CCCc2cc(C=O)ccc21	ALDH1A1 block 0.2µM
N#Cc1cc(C(=O)c2cc(Br)ccc2O)cn(C2CC2)c1=O	KDM4E inh inconclusive, ALDH1A1 block 14.1µM
CC1(C)CC(=O)C=C(Nc2cc(-c3ccccc3)[nH]n2)C1	ALDH1A1 block 4.5µM
CC(=O)Nc1ccc(NC(=O)c2ccc(-n3c(C)ccc3C)cc2)cc1	ALDH1A1 block 22.4µM
COc1ccc(-c2cc(=O)c3ccccc3o2)cc1OC	Sfp inh 35.5µM, KDM4E inh inconclusive, ALDH1A1 block inconclusive (no result: NPSR antag)
O=C1/C(=C/c2ccccc2)Oc2ccccc21	none (no result: NPSR antag, KDM4E inh, GoLoco inh red)
COc1cccc(CNC(=O)c2nnn(CC(=O)Nc3cccc(C)c3)c2N)c1	none (no result: NPSR antag, KDM4E inh, GoLoco inh red, ALDH1A1 block)
CC(=O)/C=C\C1[C@]2(C)CCCC(C)(C)C2CC[C@@]1(C)O (stereo partly specified)	none (no result: NPSR antag)
O=C(O)CCNc1ccc(Cl)cc1	none (no result: ALDH1A1 block)
COc1cccc(N(CC(=O)N/N=C(\C)c2cccs2)S(C)(=O)=O)c1	none
Cc1ccc(O)c(C(=O)c2cnc3c(c2)CN(CCC(C)C)C(=O)N3)c1	ALDH1A1 block inconclusive
Cc1ccccc1-c1ccc2ncnc(N3CCOCC3)c2c1	ALDH1A1 block 22µM (no result: NPSR antag, KDM4E inh)
Cc1cc(C(=O)N/N=C/c2ccc3c(c2)OCO3)c(C)n1-c1ccc(F)cc1	ALDH1A1 block inconclusive
COc1cc(NC(=O)c2ccccc2F)c(OC)cc1NC(=O)CN1CCOCC1	ALDH1A1 block 25.1µM
CC(C)n1cc(C(=O)N2CCCC(N3CCN(c4cccc(Cl)c4)CC3)C2)cn1 (stereo unspecified)	none (no result: NPSR antag, KDM4E inh, Coupling enz, GoLoco inh red, ALDH1A1 block)
COC(=O)[C@@H]1CCCN1Cc1nc(Cc2ccc(OC)c(OC)c2)no1	ALDH1A1 block 0.89µM
COC(=O)NC(C(=O)OC)(C(=O)OC)c1ccccc1	none (no result: NPSR antag)
Cc1ccc(NC(=S)NNS(=O)(=O)c2ccc3ccccc3c2)cc1Cl	ALDH1A1 block inconclusive
